{"source": "PubChem BioAssay (Tox21)", "note": "Inconclusive results are not listed. The source made the active and inactive calls. Calls come from the whole dose curve; as a rule, active = well fitted activation curve with a large enough effect in the repeat runs; inconclusive = weak or mixed curves; inactive = no such curve, though single readings can be large or run the other way. % is set by controls: 0 for no effect and ±100 for the full control effect."}
{"biological_target": "Nuclear receptor subfamily 1 group I member 2 (Rattus norvegicus) (UniProt Q9R1A7)", "sequence (Q9R1A7 whole entry, looked up)": "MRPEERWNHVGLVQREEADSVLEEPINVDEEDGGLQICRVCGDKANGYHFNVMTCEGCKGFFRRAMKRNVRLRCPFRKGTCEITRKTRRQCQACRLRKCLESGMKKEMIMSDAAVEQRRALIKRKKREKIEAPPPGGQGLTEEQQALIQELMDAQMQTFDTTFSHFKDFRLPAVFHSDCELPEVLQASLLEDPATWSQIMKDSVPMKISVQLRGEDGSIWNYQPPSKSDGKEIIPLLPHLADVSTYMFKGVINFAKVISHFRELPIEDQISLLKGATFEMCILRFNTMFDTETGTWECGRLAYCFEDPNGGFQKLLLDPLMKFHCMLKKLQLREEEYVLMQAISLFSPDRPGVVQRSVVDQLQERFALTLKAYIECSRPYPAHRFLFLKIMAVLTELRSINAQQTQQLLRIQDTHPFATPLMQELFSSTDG", "assay": "Rat pregnane X receptor (rPXR) activation by small molecules, qHTS assay (AID 1346983); note: nearly all actives have a fitted effect of over 20% in size", "settings": "rPXR luciferase reporter cells, One-Glo luminescence, 24 h; max activation: stronger effect = higher value", "in_short": "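Luminescent readout (One-Glo luciferase, 30 min room temperature) followed 24 hr compound treatment at 37 C of rPXR cells plated 2,000 per well and preincubated 5hr; qHTS format with compounds delivered in DMSO.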"}
{"smiles": "CC(=O)OCC1=C(C(=O)O)N2C(=O)[C@@H](NC(=O)Cc3ccccc3)[C@H]2SC1", "max activation": "-4.93% (inactive)"}
{"smiles": "FC(F)(F)COCC(F)(F)F", "max activation": "-3.1% (inactive)"}
{"smiles": "CO/N=C(\\C(=O)N[C@@H]1C(=O)N2C(C(=O)O)=C(CSc3cnns3)CS[C@H]12)c1csc(N)n1", "max activation": "-0.96% (inactive)"}
{"smiles": "O=C(O)[C@H]1CN(C/C=C/P(=O)(O)O)CCN1", "max activation": "-2.14% (inactive)"}
{"smiles": "CC[C@H]1OC(=O)C[C@@H](O)[C@H](C)[C@@H](O[C@@H]2O[C@H](C)[C@@H](O[C@H]3C[C@@](C)(O)[C@@H](O)[C@H](C)O3)[C@H](N(C)C)[C@H]2O)[C@@H](CC=O)C[C@@H](C)C(=O)/C=C/C(C)=C/[C@@H]1CO[C@@H]1O[C@H](C)[C@@H](O)[C@@H](OC)[C@H]1OC", "max activation": "0.133% (inactive)"}
{"smiles": "CC1(C)S[C@@H]2[C@H](NC(=O)[C@H](N)c3ccc(O)cc3)C(=O)N2[C@H]1C(=O)O", "max activation": "-0.49% (inactive)"}
{"smiles": "CC(C)C[C@H](NC(=O)[C@@H](COC(C)(C)C)NC(=O)[C@H](Cc1ccc(O)cc1)NC(=O)[C@H](CO)NC(=O)[C@H](Cc1c[nH]c2ccccc12)NC(=O)[C@H](Cc1cnc[nH]1)NC(=O)[C@@H]1CCC(=O)N1)C(=O)N[C@@H](CCCN=C(N)N)C(=O)N1CCC[C@H]1C(=O)NNC(N)=O", "max activation": "-1.54% (inactive)"}
{"biological_target": "Nuclear receptor subfamily 1 group I member 2 (Homo sapiens) (UniProt O75469)", "assay": "CYP3A4 induction through human pregnane X receptor (PXR) by small molecules, qHTS assay (AID 1346984); note: nearly all actives have a fitted effect of over 40% in size; note: potency is the fitted concentration of half-maximal effect", "settings": "DPX-2 HepG2 PXR, CYP3A4-luciferin luminescence, 24 h; series mostly up to 46.1 µM; activation: at the top concentration", "in_short": "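Quantitative HTS in DPX-2 cells, i.e. HepG2 transfected with PXR response element and CYP3A4-promoter luciferase. Compounds in DMSO incubated 24hr at 37C; then P450-Glo CYP3A4 substrate, 3uM final, 3hr; One-Glo luminescence.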"}
{"smiles": "CCC(=O)OC(OP(=O)(CCCCc1ccccc1)CC(=O)N1C[C@H](C2CCCCC2)C[C@H]1C(=O)O)C(C)C", "note": "(stereo partly specified)", "activation": "2.56% (inactive)"}
{"smiles": "NC(=O)c1cc[n+](CC2=C(C(=O)O)N3C(=O)[C@@H](NC(=O)C(c4ccccc4)S(=O)(=O)[O-])[C@H]3SC2)cc1", "note": "(stereo partly specified)", "activation": "1.72% [at 20.6 µM] (inactive)"}
{"smiles": "FC(F)(F)C(F)(F)C(F)(F)C(F)(F)C(F)(F)F", "activation": "-8.47% (inactive)"}
{"smiles": "O=C(O)/C=C/C(=O)Nc1ccc(S(=O)(=O)Nc2nccs2)cc1", "activation": "-9.45% (inactive)"}
{"smiles": "O=C(O)Cc1nn(Cc2ccc(Br)cc2F)c(=O)c2ccccc12", "activation": "10.5% (inactive)"}
{"smiles": "CCCCCCCCCCCCCCCCCCOCC(COP(=O)([O-])OCC[N+](C)(C)C)OC", "note": "(stereo unspecified)", "activation": "-3.87% (inactive)"}
{"smiles": "CN[C@@H]1[C@@H](O[C@H]2O[C@H](CO)[C@@H](N)[C@H](O)[C@H]2O)O[C@H]2C[C@@H](N)[C@@H](O[C@H]3[C@H](O)[C@@H](O)[C@H](N)C[C@@H]3N)O[C@@H]2[C@@H]1O", "activation": "-6.92% [at 20.6 µM] (inactive)"}
{"smiles": "CCCCCCCCCCCCCC(=O)OCC(COP(=O)([O-])OCC[N+](C)(C)C)OC(=O)CCCCCCCCCCCCC", "note": "(stereo unspecified)", "activation": "-4.23% (inactive)"}
{"smiles": "C=N[C@@H](C(=O)N[C@@H]1C(=O)N2[C@@H]1SC(C)(C)[C@@H]2C(=O)O)c1ccccc1", "activation": "-9.85% (inactive)"}
{"smiles": "CCOC(=O)[C@H](CCc1ccccc1)N[C@@H](C)C(=O)N1[C@H](C(=O)O)C[C@H]2CCCC[C@@H]21", "activation": "20% (inactive)"}
{"smiles": "C/C=C/C1=C(C(=O)O)N2C(=O)[C@@H](NC(=O)[C@H](N)c3ccc(O)cc3)[C@H]2SC1", "activation": "-1.21% (inactive)"}
{"smiles": "N=C(N)n1cccn1", "activation": "-14.1% (inactive)"}
{"smiles": "O=C(O)COc1ccc(C(=O)c2cccs2)c(Cl)c1Cl", "Potency": "inactive"}
{"smiles": "O=C1CCC(c2ccccc2)(C2CCN(Cc3ccccc3)CC2)C(=O)N1", "note": "(stereo unspecified)", "Potency": "14.1 µM (active)"}
{"smiles": "CC[C@@H](C(=O)[C@@H](C)[C@@H](O)[C@H](C)CCc1ccc(C)c(O)c1C(=O)O)[C@H]1O[C@](CC)([C@H]2CC[C@](O)(CC)[C@H](C)O2)C[C@@H]1C", "activation": "-11.5% (inactive)"}
{"smiles": "CN1C(=O)C[C@@H](C(=O)N[C@@H](Cc2cnc[nH]2)C(=O)N2CCC[C@H]2C(N)=O)NC1=O", "activation": "-13.9% (inactive)"}
{"smiles": "CC(C)OC(=O)Nc1ccc2nc(-c3cscn3)[nH]c2c1", "activation": "-7.22% (inactive)"}
{"smiles": "CC(=O)Nc1ccc(OC(C)=O)cc1", "activation": "-5.05% (inactive)"}
{"smiles": "CC1(C)S[C@@H]2[C@H](N3C(=O)C(c4ccccc4)NC3(C)C)C(=O)N2[C@H]1C(=O)O", "note": "(stereo partly specified)", "activation": "-5.7% (inactive)"}
{"smiles": "CC/C=C\\C/C=C\\C/C=C\\C/C=C\\C/C=C\\CCCC(=O)O", "activation": "-3.73% (inactive)"}
{"smiles": "CC(C)=CCC/C(C)=C/CC/C(C)=C/CC/C(C)=C/CC1=C(C)C(=O)c2ccccc2C1=O", "activation": "3.27% (inactive)"}
{"smiles": "CC(C)CCC[C@@H](C)[C@H]1CC[C@H]2[C@@H]3CC[C@@H]4C[C@H](O)CC[C@]4(C)[C@H]3CC[C@]12C", "activation": "-1.18% (inactive)"}
{"smiles": "O=C1c2c(O)cccc2[C@H]([C@@H]2O[C@H](CO)[C@@H](O)[C@H](O)[C@H]2O)c2cc(CO)cc(O)c21", "activation": "-4.94% (inactive)"}
{"smiles": "NC(=O)CC[C@@H]1NC(=O)[C@H](Cc2ccccc2)NC(=O)[C@H](Cc2ccc(O)cc2)NC(=O)[C@@H](N)CSSC[C@@H](C(=O)N2CCC[C@H]2C(=O)N[C@@H](CCCN=C(N)N)C(=O)NCC(N)=O)NC(=O)[C@H](CC(N)=O)NC1=O", "activation": "2.29% (inactive)"}
